Reference: PMC12864922, “TDP-43 directly inhibits mRNA accumulation in neurites through modulation of mRNA stability”
Over roughly 9,900 sequences, “r (bound/input frequency ratio)” has its median near 0.7; the highest 2% begin near 6.5. The sample as a whole holds a higher share of the highest values than the screen did.

B1: ENSMUSG00000043670.158|Diras1 (ssRNA)
RNA: GGGAGUUCUACAGUCCGACGAUCGCUUCGAUAUCCGCAUGCUACUGCUGAGAUAGAGACCUUGGCACAGUGGCACCUCGACAGCCACCCCGACUGGGGGUUUGGGGUGCUGAGGGUGGGGUGCCCAGCUGAGAGUCUAUCAGCAAAGUCCCUGUGUGCGGUGAUAGGACUAGUGGCUGCUGCCCUAGGGCUCUGACAGAAUCUGAGCCUCUUUGCUGGUCAUGUGUACUCUGGAGACUGUCCCCCAUGUCUGCCCUGAGUUACGGAGCCCCUGUGGUAUCUGCGAGACUGUCCAGGAGACUUGCUCUUGCGGUCGCACUAGUGUGGAAUUCUCGGGUGUCAAGG
B2: ENSMUSG00000022095.20|Fam160b2|21:25;227:231 (ssRNA)
RNA: GGGAGUUCUACAGUCCGACGAUCGCUUCGAUAUCCGCAUGCUAGGUGGGGGAAGAUUCCUGCCACACAACUUCUGCCCACGGGCAGUCUCCUGCCUGGCCAUGCUGCCACUCUGUCCUCCAUGCCGGGGACUUCAGCUGCAGGACACCUCACCUGUUGACCCCACGAGCUGAGGUUUCAAGGAGGUGCUGGCUCCUAAGGCAGUGGUAUUCUUGGAGCCUUUUAGAGGAGCUAGAGGAUGGCCAGUGAGCGCCUAGAUGCUGCCCUGCAACACAUGCGUGACUAUCUCUGCUAUAUUGUGACCCUCUUGCGGUCGCACUAGUGUGGAAUUCUCGGGUGUCAAGG
B3: ENSMUSG00000035202.138|Lars2 (ssRNA)
RNA: GGGAGUUCUACAGUCCGACGAUCGCUUCGAUAUCCGCAUGCUAAUAAAGGAUUUUAAAUUUUUUUACAAGUGAGAACCUAGCAUGUCAAGGUCCUAGGUUCCAUCUCCAACACGAAAAAAGCAAGGCAACUCUACCAAAGAAACUAAUUACAUACUUGUAUUCCCAAUAUGUGAGAAGCUGAGGAAGGAGGAUCAUGAGUUUAAAGCCAUCCUUGGUUACAUGAGACUCUUGUCUCAAAGAACUACCAGGGAUCCUAAUGGACAACAAAGGUUGAAAACCAUUGAAUUAAUAAAUGUUGUGAACUCUUGCGGUCGCACUAGUGUGGAAUUCUCGGGUGUCAAGG
B4: ENSMUSG00000061578.722|Ksr2 (ssRNA)
RNA: GGGAGUUCUACAGUCCGACGAUCGCUUCGAUAUCCGCAUGCUAUCUCUGAAUGUACGUGGGGGACUCCAACAGAUGUUGGGAGAAGACUCAAUAUGAGCAUACGGGGUCAUUGUUCAAUCCUGUAUCAAGACCUUGGAGUUGUCUAAGGCUGUGGGUUUUAAAUACCUGCUGCAGGCCUCCCAUCUCUGGCUCUUUGUUUCCACUCUGGCCCAAGUUUGAGUCUCCAUAUGGGCCCUUCCUGUCCUCAUGCCCUGCCUGUCUUCAUUCCACCCAUCCACCCUCCUAAGGAUUGGUCUUGUUCCCUCUUGCGGUCGCACUAGUGUGGAAUUCUCGGGUGUCAAGG
B5: ENSMUSG00000058297.266|Spock2 (ssRNA)
RNA: GGGAGUUCUACAGUCCGACGAUCGCUUCGAUAUCCGCAUGCUAUUUCCUUGAUAUAUUUGAUGAAGAAUUCCUUACCUGGGCCUCUGAUACCCUUUGGUACGCGUACGUGUGUGUGGCGCGUAUACGUGUGUGUGUGUGUGUGUGUGUGUGUGUGUGUGUGUGUGUGUGAGAGAGAGAGAGAGAGAGAGAGAGAGAGAGAGAGAGAAAGAGAGAGAGAAUGAGAGAGAAUGAGAGAGAGAAUACCCGAGGGCCACCCUGAUGCCCAGGAAGAGUGAGGGCAGCCCCCUGUGUGGUGGAAGAGGCUCUUGCGGUCGCACUAGUGUGGAAUUCUCGGGUGUCAAGG
B6: ENSMUSG00000058297.267|Spock2 (ssRNA)
RNA: GGGAGUUCUACAGUCCGACGAUCGCUUCGAUAUCCGCAUGCUAUGAUAUAUUUGAUGAAGAAUUCCUUACCUGGGCCUCUGAUACCCUUUGGUACGCGUACGUGUGUGUGGCGCGUAUACGUGUGUGUGUGUGUGUGUGUGUGUGUGUGUGUGUGUGUGUGUGAGAGAGAGAGAGAGAGAGAGAGAGAGAGAGAGAGAGAAAGAGAGAGAGAAUGAGAGAGAAUGAGAGAGAGAAUACCCGAGGGCCACCCUGAUGCCCAGGAAGAGUGAGGGCAGCCCCCUGUGUGGUGGAAGAGGCUGGGCCUCUUGCGGUCGCACUAGUGUGGAAUUCUCGGGUGUCAAGG
B7: ENSMUSG00000058297.268|Spock2 (ssRNA)
RNA: GGGAGUUCUACAGUCCGACGAUCGCUUCGAUAUCCGCAUGCUAAUUUGAUGAAGAAUUCCUUACCUGGGCCUCUGAUACCCUUUGGUACGCGUACGUGUGUGUGGCGCGUAUACGUGUGUGUGUGUGUGUGUGUGUGUGUGUGUGUGUGUGUGUGUGAGAGAGAGAGAGAGAGAGAGAGAGAGAGAGAGAGAGAAAGAGAGAGAGAAUGAGAGAGAAUGAGAGAGAGAAUACCCGAGGGCCACCCUGAUGCCCAGGAAGAGUGAGGGCAGCCCCCUGUGUGGUGGAAGAGGCUGGGCAGCUAGCUCUUGCGGUCGCACUAGUGUGGAAUUCUCGGGUGUCAAGG
B8: ENSMUSG00000058297.271|Spock2 (ssRNA)
RNA: GGGAGUUCUACAGUCCGACGAUCGCUUCGAUAUCCGCAUGCUAUACCUGGGCCUCUGAUACCCUUUGGUACGCGUACGUGUGUGUGGCGCGUAUACGUGUGUGUGUGUGUGUGUGUGUGUGUGUGUGUGUGUGUGUGUGAGAGAGAGAGAGAGAGAGAGAGAGAGAGAGAGAGAGAAAGAGAGAGAGAAUGAGAGAGAAUGAGAGAGAGAAUACCCGAGGGCCACCCUGAUGCCCAGGAAGAGUGAGGGCAGCCCCCUGUGUGGUGGAAGAGGCUGGGCAGCUAGCUACUGGGGACCUUGUGCCUCUUGCGGUCGCACUAGUGUGGAAUUCUCGGGUGUCAAGG
B9: ENSMUSG00000031028.129|Tub (ssRNA)
RNA: GGGAGUUCUACAGUCCGACGAUCGCUUCGAUAUCCGCAUGCUACCAAAUAUCUGAGUGGAUGGGGAUGAUAGGAGUCAUCCAGUAGACUCCCUACAUCAGGGCUCUCAGCAGCCCCAGCACAACACCUAUGACACACACACAGGAUCUAGGUCACCAUUCAAGUAAUGGUAUGCUUCAGGAAGAAUGUCCUCUCUGGGAAGACUCAGCUCCCAUUAUUGCCAGCAUGCCAUGAUCAGUGAGGGCUGUGUGCCAUGCUUAGGGGGAUGGCGCAGGGUGAGGGGAGCAGAGGAUAUUUUAGGGCCCUCUUGCGGUCGCACUAGUGUGGAAUUCUCGGGUGUCAAGG

target: TDP-43 (Homo sapiens, UniProt Q13148 1-414); test: RNA Bind-n-Seq with designed 260-mer pool; 25 mM Tris-HCl, 150 mM KCl, 3 mM MgCl2, BSA (printed 500 mg/mL), 20 units/mL SUPERase IN; pH not stated; 500 nM RNA pool, 1 h, 4 C; TDP-43 5, 50, 500 nM; high values mean tight binding; conditions: protein: recombinant; tags: SBP (GST cleaved off with PreScission; pGEX-GST-SBP)
Procedure, shortened: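 An in vitro-transcribed pool of 260-nt 3′ UTR oligos (500 nM) was incubated for 1 h at 4 °C with recombinant SBP-tagged TDP-43 at 5, 50 or 500 nM held on streptavidin beads. The buffer contained 25 mM Tris-HCl, 150 mM KCl, 3 mM MgCl2, BSA and SUPERase IN. Biotin-eluted bound RNA was sequenced, and binding, R, is each oligo's normalized read abundance in the bound sample over that in input.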

Sequence of TDP-43 (Q13148 whole entry): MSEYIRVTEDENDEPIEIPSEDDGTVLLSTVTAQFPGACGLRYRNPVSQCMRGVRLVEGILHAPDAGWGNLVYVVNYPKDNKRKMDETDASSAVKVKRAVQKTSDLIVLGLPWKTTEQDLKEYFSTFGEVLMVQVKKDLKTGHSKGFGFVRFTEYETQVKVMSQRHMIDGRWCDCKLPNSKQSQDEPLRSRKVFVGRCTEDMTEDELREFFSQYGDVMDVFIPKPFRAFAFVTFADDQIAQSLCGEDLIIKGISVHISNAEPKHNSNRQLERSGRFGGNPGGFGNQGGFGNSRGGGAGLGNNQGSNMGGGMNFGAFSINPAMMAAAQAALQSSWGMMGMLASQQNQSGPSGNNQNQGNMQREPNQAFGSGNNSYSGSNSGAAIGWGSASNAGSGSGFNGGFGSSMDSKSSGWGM

**Q.** For B1, which binding signal is on record?
**A.** 0.372 R (bound/input frequency ratio)

**Q.** How did the binding signal turn out when B2 was run?
**A.** 0.271 R (bound/input frequency ratio)

**Q.** How did the binding signal turn out when B3 was run?
**A.** 0.101 R (bound/input frequency ratio)

**Q.** B4 was tested. Which binding signal did it give?
**A.** 1.64 R (bound/input frequency ratio)

**Q.** How did the binding signal turn out when B5 was run?
**A.** 5.83 R (bound/input frequency ratio)

**Q.** For B6, which binding signal is on record?
**A.** 8.95 R (bound/input frequency ratio)

**Q.** B7 was tested. Which binding signal did it give?
**A.** 2.37 R (bound/input frequency ratio)

**Q.** B8 was tested. Which binding signal did it give?
**A.** 8.28 R (bound/input frequency ratio)

**Q.** Which binding signal does the source give for B9 here?
**A.** 0.521 R (bound/input frequency ratio)
